IL-1B inflam inh: inflammasome signaling inhibition, IL-1 beta readout; actives 4.7% (n = 360,000); AID 743279; THP-1 LPS/ATP IL-1B secretion, AlphaLISA, 16 h; hits give low values; activity change, % at 57.5 µM; in the data active means activity change below about -50%; inconclusive means mostly about -30% to -49%
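THP-1 cells pretreated 1 hr with compounds (up to 57.5 uM final), then stimulated with LPS (250 ng/mL final) plus ATP (1.25 mM final); secreted IL-1B measured by AlphaLISA after 16 hr, decreased signal indicating inhibition.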
HT1080NT lethal: kills 2HG-producing HT-1080-NT fibrosarcoma cells; HT-1080-NT fibrosarcoma viability, CellTiter-Glo ATP luminescence, 48 h; Potency, µM (series often up to 46.1 µM), inactives show top-dose activity, negative = less viability, usual class: cytotoxic; actives 1.6% (n = 360,000); AID 686970;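 further: NT is the 2HG producing partner of a matched IDH1 knockdown line; potency means the concentration at half of the fitted maximal effect; 0% = DMSO-treated cells and -100% = media-only wells without cells; nearly all actives have a fitted effect of over 55% in size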
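Toxicity toward the 2HG-producing NT line was scored as %Activity, normalised to DMSO and no-cell wells, from CellTiter-Glo luminescence after 48 hours' treatment.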
TDP1 cell noCPT: qHTS for Inhibitors of human tyrosyl-DNA phosphodiesterase 1 (TDP1): qHTS in cells in absence of CPT; DT40 Tdp1-/- hTDP1 cells, no CPT, ATP luminescence, 48 h; Potency, µM (titrated, usually from 46.2 µM), for the others: at the highest dose activity change, negative = growth inhibition, hits mostly inhibitors; actives 15% (n = 420,000); AID 686978, 2013; further: potency means the concentration at half of the fitted maximal effect; nearly all actives have a fitted effect of over 55% in size
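Chicken DT40 Tdp1-/- cells stably complemented with human TDP1 were seeded at 400 cells/well with DMSO in place of 20 nM camptothecin. After compound pinning, cells grew at least 48 hr at 37 °C; viability read by CellTiter-Glo luminescence.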
HT1080 IDH1KD tx: kills HT-1080 cells with IDH1 knockdown. HT-1080 IDH1 knockdown viability, ATP luminescence, 48 h. actives 2% (n = 360,000). Potency, µM (doses to about 46.1 µM), without a hit: at the top dose activity, negative = toxicity, most hits filed as cytotoxic;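 further: potency means the concentration at half of the fitted maximal effect; 0% = DMSO wells and -100% = cell-free medium wells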
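After a 2 h attachment period, IDH1KD HT-1080 cells took pin-transferred compound for 48 h at 37 °C; ATP-based luminescence after 10 min room-temperature reagent incubation reported viability.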
DT40 TDP1 CPT: growth inhibition of DT40 Tdp1-/-;hTDP1 cells with camptothecin (screen for TDP1 inhibitors); chicken DT40 Tdp1-/-;hTDP1 cells + 20 nM CPT, ATP luminescence, 48 h; Potency, µM (titrated, usually from 46.2 µM), inactives show top-dose activity change, negative = growth inhibition, hits mostly inhibitors; actives 12% (n = 420,000); AID 686979; further: potency means the concentration at half of the fitted maximal effect; nearly all actives have a fitted effect of over 55% in size
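Cell growth measured by CellTiter-Glo luminescence after a minimum 48 h, 37 C compound exposure with 20 nM CPT in Tdp1-knockout DT40 cells stably expressing hTDP1, seeded 400/well; qHTS titration format.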
The depositor's hits bear a star; ? = inconclusive; . = no result given; [ ] = another dose, or the depositor's remark. Sampled rows, rich in hits. Any-hit rate of the full collection: about 19%. Unless noted, the call rests on the fitted dose curve; in most records, active means well fitted curve in the direction sought with a large enough effect; inconclusive means small, poorly fitted or top-dose-only effect, or another doubt; inactive means no such curve, though single readings can be large; an effect the other way counts as inactive or inconclusive. Unless noted, on the % scale 0 is the no-effect control and ±100 the full control effect.

SMILES | IL-1B inflam inh | HT1080NT lethal | TDP1 cell noCPT | HT1080 IDH1KD tx | DT40 TDP1 CPT
C#CCN(C[C@@H]1[C@@H](OC(=O)NCCCCCC)[C@@H](OC(=O)NCCCCCC)Cn2c(=O)ccc(=O)n21)S(=O)(=O)c1ccc(C)cc1 | -107.4* | 4.61µM* | 3.26µM* | 4.11µM* | 4.61µM*
COC(=O)C1=C(C)NC(=O)CC1c1ccc(C(=O)OC)cc1 (centres undefined) | 4.1 | 2.2% | 4.1% | -0.3% | 1.3%
COc1ccccc1OCCCC(=O)Nc1ccc([N+](=O)[O-])cc1Br | 6.6 | -28.4% | -5.3% | -23.8% | 7.1%
Cc1ccnc2nc(C(=O)OCC(=O)NC3CCCC(C)C3C)nn12 (centres undefined) | -8.1 | -23.7% | 1.46µM* | ? | -19.9%
Cc1ccc(S(=O)(=O)N2CCN(CC3CC4C=CC3C4)CC2)cc1 (centres undefined) | 20.9 | -1.1% | -15.7% | 4.2% | -1.6%
CC(=O)N1CC(C)Sc2ccc(S(=O)(=O)NCc3ccc(Cl)cc3)cc21 (centres undefined) | 0.0 | -9.5% | ? | -9.1% | ?
O=C(N1CCCC1)N1CCN(S(=O)(=O)c2ccccc2)CC1 | 20.4 | 6.5% | 0.2% | 4.4% | -3.0%
CCc1ccccc1NS(=O)(=O)c1cc2c3c(c1)CCN3C(=O)CC2 | 22.8 | 0.8% | -28.8% | -1.7% | 2.9%
CCC1OC(C)Cc2[nH][nH]c(=O)c21 (centres undefined) | 0.0 | 24.3% | -18.9% | 14.1% | -6.8%
CCOc1ccc(/C=C/C2=CC(C)(C)NC(=S)N2)cc1 | 0.0 | -7.7% | ? | ? | 14.6µM*
CN1CCN(C(=O)Cn2ncc3c4ccccc4n(Cc4ccc(Cl)cc4)c3c2=O)CC1 | . | . | 10.3µM* | . | 23.1µM*
CCOC(=O)CC1C(=O)NCCN1S(=O)(=O)c1ccc(Cl)cc1Cl (centres undefined) | 13.6 | -9.9% | 1.3% | 0.3% | -6.3%
CCOC(=O)N1CCN(C(=O)c2ccc(Cn3c(=S)[nH]c4ccc(Br)cc4c3=O)cc2)CC1 | -63.3* | -3.9% | 1.03µM* | 11.0% | 5.17µM*
O=C(CSc1nc2ccccc2nc1Cc1ccccc1)N1CCN(c2ccccc2)CC1 | . | . | -5.9% | . | -3.1%
COc1ccc(C(=O)OCC(=O)Nc2c(C)n(C)n(-c3ccccc3)c2=O)cc1 | 15.0 | 5.8%[9.24 µM] | 10.1% | 12.5% | 2.9%
Cc1nnc(N/N=C/c2cc(C)n(-c3ccc(F)cc3)c2C)n1N | 40.2 | 23.1µM* | 16.4µM* | ? | 13µM*
CC1(c2nnc(-c3ccncc3)o2)CC(c2ccc(F)cc2)=NO1 (centres undefined) | -23.2 | -1.9% | ? | -3.3% | ?
CN(C)c1nc2cc(Cl)ccc2cc1CN(Cc1ccc2c(c1)OCO2)C(=O)c1ccoc1 | . | . | -28.3% | . | 15.2%[9.04 µM]
O=C(C1CCCN(S(=O)(=O)c2ccc(F)cc2)C1)N1CCCCC1 (centres undefined) | 32.2 | 6.7% | 23.1µM* | 6.6% | -14.6%
COc1cc(NC(=O)COc2ccc(C)c(C)c2)ccc1NC(=O)c1ccco1 | -6.9 | 14.6% | -3.3% | 6.1% | 17.0%
O=c1[nH][nH]c2c1[C@H](CCc1cccc(Cl)c1)O[C@H](CCc1ccccc1)C2 | 0.0 | -5.8% | 18.4µM* | -21.9% | ?
Cc1nnc(SCC(=O)NNC(=O)c2ccc(F)cc2)n1Cc1ccccc1 | -2.2 | -7.0% | 0.6% | 5.5% | -18.8%
CN(Cc1ccc(F)cc1)C(=O)C(Cc1ccccc1)NC(=O)c1ccccc1 (centres undefined) | -18.2 | -3.6% | 18.4µM* | 0.9% | ?
CCN(CC)c1ccc(N=C2C(=O)Nc3ccccc32)cc1 | -89.0* | ? | 5.8µM* | 20.6µM* | 6.51µM*
CCCCCNC(=O)c1cn(CC)c2cc(N3CCN(C)CC3)c(F)cc2c1=O | -84.9* | 16.4µM* | ? | ? | -2.0%
CCOC(=O)C1=C(C)NC(C)=C(C(=O)OCC)C1c1cccc([N+](=O)[O-])c1 | -1.5 | -2.2% | 23.1µM* | -29.4% | ?
CCc1ccc(C(O)c2ncc(-c3ccccc3OC)[nH]2)cc1 (centres undefined) | 33.4 | 0.1% | 18.4µM* | -11.4% | 23.1µM*
